{
  "source": "PubChem BioAssay (NCI)",
  "note": "About 79,000 compounds went through this panel and 15% of them were active in at least one assay; those are over-represented in the sample as a whole. Active and inactive are the calls of the source. Cut-off read from the data, not from the text of the source: active = growth inhibition above about 70%; inactive = the rest.",
  "data": [
    {"assay": "NCI Yeast Anticancer Drug Screen. Data for the bub3 strain (AID 167)", "details": "S. cerevisiae bub3 mutant strain, at 50.0 µM, active compounds read high", "method_in_brief": "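Readout: yeast growth inhibition, expressed relative to vehicle-only wells. The test organism is a mutant strain from a panel with lesions in DNA repair or checkpoint genes.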", "values": [
      {"molecule": "Cc1ccccc1C1CCCCC1OS(C)(=O)=O", "note": "(stereo not given)", "growth inhibition": "7.1% (inactive)"},
      {"molecule": "N#CC(c1ccccc1)N(CCc1ccccc1)C(=O)c1ccc(C(=O)N(CCc2ccccc2)C(C#N)c2ccccc2)cc1", "note": "(stereo not given)", "growth inhibition": "6.6% (inactive)"},
      {"molecule": "C=Cc1nnnn1C", "growth inhibition": "10.4% (inactive)"},
      {"molecule": "C/C=C/C=C/C(=O)CCC1(C)OC(=O)C(C)=C1O", "note": "(stereo not given)", "growth inhibition": "-3.45% (inactive)"},
      {"molecule": "CC(CO)C1C[C@H](O)[C@@]2(C)CC(=O)C=C(CO)[C@@H]2C1", "note": "(stereo not given in full)", "growth inhibition": "-7.15% (inactive)"},
      {"molecule": "Cc1c(C)c(C(Cl)(Cl)Cl)c(C)c(C)c1Br", "growth inhibition": "3.6% (inactive)"},
      {"molecule": "COc1cc(C2C(Cl)C(=O)N2NC(=O)c2ccc(N)cc2)cc(Br)c1O", "note": "(stereo not given)", "growth inhibition": "5.85% (inactive)"},
      {"molecule": "COC(=O)c1ccc(N=NN(C)COC(C)=O)cc1", "growth inhibition": "10.2% (inactive)"},
      {"molecule": "C=C1CCc2occ(C)c2C2C1C1=C(CC(C)C1=O)C1OC12C", "note": "(stereo not given)", "growth inhibition": "12.4% (inactive)"},
      {"molecule": "Cc1n[nH]c2ccccc2c1=O", "growth inhibition": "-23.6% (inactive)"},
      {"molecule": "c1ccc(C2=NC(c3ccccc3)(c3ccccc3)N=C2c2ccccc2)cc1", "growth inhibition": "-8.55% (inactive)"},
      {"molecule": "COC1(OC)C2(Cl)C(Cl)=C(Cl)C1(Cl)C1C=CC=CC12", "note": "(stereo not given)", "growth inhibition": "-18.6% (inactive)"},
      {"molecule": "COc1ccc(C=Nc2ccc(Cl)cc2)cc1", "growth inhibition": "2.55% (inactive)"},
      {"molecule": "O=C(CCCN1CCC2(CC1)NC(=O)c1ccccc1O2)c1ccc(F)cc1", "growth inhibition": "36.8% (inactive)"},
      {"molecule": "NC(Cc1ccc(B(O)O)cc1)C(=O)O", "note": "(stereo not given)", "growth inhibition": "7.75% (inactive)"},
      {"molecule": "CCN=C(c1ccccc1)N(O)c1ccccc1", "growth inhibition": "7.7% (inactive)"},
      {"molecule": "COC(=O)/N=c1\\cc(N2CC=CCC2)nc(N)n1O", "growth inhibition": "-10.8% (inactive)"},
      {"molecule": "CC1(CO)CCCC2(C)C3=CC(=O)CCC3CCC12", "note": "(stereo not given)", "growth inhibition": "-8.95% (inactive)"},
      {"molecule": "CC(=O)OC(C)c1cc2c(s1)C(=O)c1sccc1C2=O", "note": "(stereo not given)", "growth inhibition": "89.3% (active)"},
      {"molecule": "CCNC(=O)NS(=O)(=O)c1ccc(Sc2ccc(Cl)cc2)nc1", "growth inhibition": "-0.55% (inactive)"},
      {"molecule": "Cc1cccc(N2CCN(S(C)(=O)=O)CC2)c1", "growth inhibition": "6.75% (inactive)"},
      {"molecule": "N[C@H]1c2c(Cl)cccc2C(=O)[C@H]1O", "growth inhibition": "-2.2% (inactive)"},
      {"molecule": "Cc1cccc2c(NCCC[N+](C)(C)[O-])c3c([N+](=O)[O-])ccc(C)c3nc12", "growth inhibition": "-3.1% (inactive)"},
      {"molecule": "CC(N)/C(N)=N/O", "note": "(stereo not given)", "growth inhibition": "18.4% (inactive)"},
      {"molecule": "CN(CCO)CCC1COc2ccccc2O1", "note": "(stereo not given)", "growth inhibition": "-1.05% (inactive)"},
      {"molecule": "CCCCC(SC(CC)(CC)C(N)=O)C(N)=O", "note": "(stereo not given)", "growth inhibition": "8.7% (inactive)"},
      {"molecule": "CC1CC2OC(=O)C(C)C2CC2(C)C(OC3OC(CO)C(O)C(O)C3O)OCCC12", "note": "(stereo not given)", "growth inhibition": "-6.8% (inactive)"},
      {"molecule": "CC1=N/C(=C/c2ccc3c(c2)OCO3)C(=O)O1", "growth inhibition": "-4.6% (inactive)"},
      {"molecule": "COc1ccc(C(=O)C[n+]2cc(Br)cc(Br)c2)cc1", "growth inhibition": "14.1% (inactive)"},
      {"molecule": "O=C(Nc1ccccc1)c1cc(S(=O)(=O)n2cc[nH]c2=O)c(S)cc1Cl", "growth inhibition": "2.65% (inactive)"},
      {"molecule": "CCCCC1CCC(C(=O)O)=NC1", "note": "(stereo not given)", "growth inhibition": "-0.45% (inactive)"},
      {"molecule": "COC1OC(CO)C(O)C1O", "note": "(stereo not given)", "growth inhibition": "-4.85% (inactive)"},
      {"molecule": "C=CC(O)C(O)C=C", "note": "(stereo not given)", "growth inhibition": "12.9% (inactive)"},
      {"molecule": "NC(=O)c1cc(Cl)c(N)c(Cl)c1", "growth inhibition": "-12.4% (inactive)"},
      {"molecule": "CC(C)(C)[N]=[V]([Cl])([Cl])[Cl]", "growth inhibition": "-10.6% (inactive)"},
      {"molecule": "COc1ccc(/C=C2/CSCC3=C2NC(=S)NC3c2ccc(OC)c(OC)c2OC)c(OC)c1OC", "note": "(stereo not given)", "growth inhibition": "48.4% (inactive)"},
      {"molecule": "Cc1ccc(C(C)C)cc1O", "growth inhibition": "13.7% (inactive)"},
      {"molecule": "Nc1nc2c(c(=O)[nH]1)C(c1ccc(Cl)cc1)C=C(c1ccccc1)N2", "note": "(stereo not given)", "growth inhibition": "-4.75% (inactive)"},
      {"molecule": "O=C(CCCC(=O)N/N=C/c1cc(Cl)ccc1[N+](=O)[O-])N/N=C\\c1cc(Cl)ccc1[N+](=O)[O-]", "growth inhibition": "-1.9% (inactive)"},
      {"molecule": "CC1=CC[C@](C)(O)[C@@]2(C)CC[C@H]3C(=C(C)C)C(=O)C[C@]3(C)C[C@H]12", "growth inhibition": "10.2% (inactive)"}
    ]}
  ]
}
